The values below come from article PMC7862700, “An all-to-all approach to the identification of sequence-specific readers for epigenetic DNA modifications on cytosine”.

What all share (assay): DAPPL (digital affinity profiling via proximity ligation, sequencing); 10 mM Tris-HCl pH 7.5, 50 mM NaCl, 1 mM DTT, 4% glycerol, room temperature, 30 min; GST-TFs on glutathione beads, 16-mer random dsDNA library, 0.1% formaldehyde crosslink after washing; high values mean tight binding
Experiment [1] concerns the target T1, FEV (Homo sapiens, UniProt Q99581 1-238).
T1 sequence: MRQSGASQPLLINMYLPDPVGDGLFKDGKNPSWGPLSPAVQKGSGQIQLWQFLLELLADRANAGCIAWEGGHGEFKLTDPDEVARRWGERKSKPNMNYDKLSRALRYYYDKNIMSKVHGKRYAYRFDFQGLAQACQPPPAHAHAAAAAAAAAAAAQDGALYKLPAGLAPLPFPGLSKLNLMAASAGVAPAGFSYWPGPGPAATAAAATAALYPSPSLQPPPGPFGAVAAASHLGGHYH
The following applies: protein: recombinant; tags: N-terminal GST; dsDNA, one strand shown. A digest of the protocol: (§1)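 Beads coated with glutathione captured GST-fused human transcription factors that had been expressed in yeast, and the factors were then given DNA barcodes and pooled with a tag-only sample. The pools were incubated with 200 nmole of a random double-stranded 16-mer DNA library in Tris/NaCl/DTT/glycerol buffer for 30 min at room temperature, washed, crosslinked with 0.1% formaldehyde and proximity-ligated with BsaI/T4 ligase at 37 °C for 1 h. PCR amplification and Illumina NextSeq500 sequencing came last. Binding signal is each hexamer's read frequency for a factor divided by its frequency for the tag-only sample.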

Experiment [2] addresses ETV5 (Homo sapiens, UniProt P41161 1-510). The following applies: protein: recombinant; tags: N-terminal GST; dsDNA, one strand shown. Summed up: as §1
The target of experiment [3] is HSF1 (Homo sapiens, UniProt Q00613 1-529). Conditions: protein: recombinant; tags: N-terminal GST; chain copies: 3; dsDNA, one strand shown. Summed up: as §1
The target in experiment [4] is T2, SPIC (Homo sapiens, UniProt Q8N5J4 1-248).
T2 sequence: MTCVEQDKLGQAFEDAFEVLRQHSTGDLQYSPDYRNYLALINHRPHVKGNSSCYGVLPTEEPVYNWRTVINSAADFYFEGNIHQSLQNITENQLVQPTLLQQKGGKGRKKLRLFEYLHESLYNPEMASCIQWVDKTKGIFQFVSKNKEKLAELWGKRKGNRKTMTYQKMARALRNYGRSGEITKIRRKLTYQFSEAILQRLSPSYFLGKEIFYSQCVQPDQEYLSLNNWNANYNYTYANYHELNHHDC
The following applies: protein: recombinant; tags: N-terminal GST; dsDNA, one strand shown. Summed up: as §1

For experiment [5], the target named is ELF4 (Homo sapiens, UniProt Q99607 1-663). Conditions: protein: recombinant; tags: N-terminal GST; dsDNA, one strand shown. Summed up:
as §1

Experiment [6] deals with T3, ELK4 (Homo sapiens, UniProt P28324-2 1-405).
T3 sequence: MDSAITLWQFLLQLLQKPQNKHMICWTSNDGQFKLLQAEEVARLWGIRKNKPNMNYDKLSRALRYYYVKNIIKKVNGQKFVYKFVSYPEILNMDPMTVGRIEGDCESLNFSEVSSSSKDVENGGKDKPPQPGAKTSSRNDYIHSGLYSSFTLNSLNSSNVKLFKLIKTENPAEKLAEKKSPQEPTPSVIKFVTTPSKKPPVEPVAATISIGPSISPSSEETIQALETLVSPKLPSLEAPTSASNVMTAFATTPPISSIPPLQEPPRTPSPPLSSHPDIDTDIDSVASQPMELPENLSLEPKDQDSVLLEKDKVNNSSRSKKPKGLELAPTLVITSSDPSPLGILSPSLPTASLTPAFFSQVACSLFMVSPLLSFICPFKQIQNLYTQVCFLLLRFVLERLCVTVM
Conditions: protein: recombinant; tags: N-terminal GST; dsDNA, one strand shown. A digest of the protocol: as §1

Experiment [7] has as its target T4, ETV2 (Homo sapiens, UniProt O00321 1-342).
T4 sequence: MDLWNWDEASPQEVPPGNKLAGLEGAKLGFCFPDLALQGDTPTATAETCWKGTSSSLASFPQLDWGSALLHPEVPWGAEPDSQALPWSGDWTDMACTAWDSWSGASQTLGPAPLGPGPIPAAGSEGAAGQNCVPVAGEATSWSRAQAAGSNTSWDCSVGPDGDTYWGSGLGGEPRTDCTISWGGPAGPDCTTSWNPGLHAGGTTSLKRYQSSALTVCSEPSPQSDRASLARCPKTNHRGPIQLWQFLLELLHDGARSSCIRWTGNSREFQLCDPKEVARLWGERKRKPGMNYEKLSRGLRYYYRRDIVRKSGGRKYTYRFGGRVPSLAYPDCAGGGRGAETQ
Conditions: protein: recombinant; tags: N-terminal GST; dsDNA, one strand shown. Summed up:
as §1

For experiment [8], the target named is T5, ELF3 (Homo sapiens, UniProt P78545 1-371).
T5 sequence: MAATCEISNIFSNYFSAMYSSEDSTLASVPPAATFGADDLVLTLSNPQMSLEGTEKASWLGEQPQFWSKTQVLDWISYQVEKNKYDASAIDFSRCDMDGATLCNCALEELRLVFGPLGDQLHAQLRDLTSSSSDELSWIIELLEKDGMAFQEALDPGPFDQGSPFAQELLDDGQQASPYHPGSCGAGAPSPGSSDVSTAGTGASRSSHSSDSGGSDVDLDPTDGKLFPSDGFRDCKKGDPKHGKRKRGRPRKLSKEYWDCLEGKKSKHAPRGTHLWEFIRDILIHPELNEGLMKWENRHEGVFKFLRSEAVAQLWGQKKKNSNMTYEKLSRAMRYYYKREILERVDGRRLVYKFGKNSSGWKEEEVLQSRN
Conditions: protein: recombinant; tags: N-terminal GST; dsDNA, one strand shown. A digest of the protocol: as §1

In experiment [9] the target is CRX (Homo sapiens, UniProt O43186 1-299). The following applies: protein: recombinant; tags: N-terminal GST; dsDNA, one strand shown. Summed up:
as §1

The target of experiment [10] is ETV1 (Homo sapiens, UniProt P50549 1-477). Conditions: protein: recombinant; tags: N-terminal GST; dsDNA, one strand shown. Summed up: as §1
Experiment [11] deals with T6, ERF (Homo sapiens, UniProt P50548 1-548).
T6 sequence: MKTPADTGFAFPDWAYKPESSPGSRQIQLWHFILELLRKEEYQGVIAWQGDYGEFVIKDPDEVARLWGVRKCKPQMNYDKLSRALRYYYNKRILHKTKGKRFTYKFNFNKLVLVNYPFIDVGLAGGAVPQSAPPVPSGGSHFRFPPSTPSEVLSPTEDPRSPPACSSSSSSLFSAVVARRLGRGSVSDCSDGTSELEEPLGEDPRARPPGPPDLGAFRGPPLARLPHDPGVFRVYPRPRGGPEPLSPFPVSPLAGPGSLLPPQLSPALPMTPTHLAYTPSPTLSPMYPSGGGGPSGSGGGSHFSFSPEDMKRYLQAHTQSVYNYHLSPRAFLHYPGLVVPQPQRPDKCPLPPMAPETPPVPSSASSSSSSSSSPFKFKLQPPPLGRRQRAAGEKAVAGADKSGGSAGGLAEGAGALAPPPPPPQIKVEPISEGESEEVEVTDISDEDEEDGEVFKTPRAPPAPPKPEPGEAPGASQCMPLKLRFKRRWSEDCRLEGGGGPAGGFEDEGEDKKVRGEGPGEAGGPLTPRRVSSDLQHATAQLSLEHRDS
Conditions: protein: recombinant; tags: N-terminal GST; dsDNA, one strand shown. A digest of the protocol: as §1

Experiment [12] concerns the target T7, ETV3L (Homo sapiens, UniProt Q6ZN32 1-361).
T7 sequence: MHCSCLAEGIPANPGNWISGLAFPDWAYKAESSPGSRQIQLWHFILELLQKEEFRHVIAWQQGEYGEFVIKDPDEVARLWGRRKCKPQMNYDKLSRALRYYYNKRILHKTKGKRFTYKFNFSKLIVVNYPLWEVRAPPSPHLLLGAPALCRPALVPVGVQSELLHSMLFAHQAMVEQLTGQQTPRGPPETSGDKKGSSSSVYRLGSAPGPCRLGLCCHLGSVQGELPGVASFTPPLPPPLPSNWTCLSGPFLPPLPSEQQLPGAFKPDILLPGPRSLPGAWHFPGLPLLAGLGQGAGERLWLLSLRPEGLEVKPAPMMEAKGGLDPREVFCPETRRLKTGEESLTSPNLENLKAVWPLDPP
The following applies: protein: recombinant; tags: N-terminal GST; dsDNA, one strand shown. A digest of the protocol:
as §1

Experiment [13] concerns the target T8, ETS2 (Homo sapiens, UniProt P15036 1-469).
T8 sequence: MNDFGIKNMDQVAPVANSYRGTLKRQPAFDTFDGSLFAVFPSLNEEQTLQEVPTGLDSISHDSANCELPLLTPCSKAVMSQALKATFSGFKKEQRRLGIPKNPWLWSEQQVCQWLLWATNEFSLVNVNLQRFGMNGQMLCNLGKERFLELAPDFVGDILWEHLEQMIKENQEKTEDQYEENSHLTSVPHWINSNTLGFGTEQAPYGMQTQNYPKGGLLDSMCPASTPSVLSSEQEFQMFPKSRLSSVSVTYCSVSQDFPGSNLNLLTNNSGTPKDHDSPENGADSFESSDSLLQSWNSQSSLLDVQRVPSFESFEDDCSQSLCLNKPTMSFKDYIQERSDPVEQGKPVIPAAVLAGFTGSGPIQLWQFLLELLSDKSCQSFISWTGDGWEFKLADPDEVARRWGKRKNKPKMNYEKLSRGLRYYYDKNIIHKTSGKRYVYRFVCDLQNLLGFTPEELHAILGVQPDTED
The following applies: protein: recombinant; tags: N-terminal GST; dsDNA, one strand shown. A digest of the protocol: as §1

In experiment [14] the target is T9, SPDEF (Homo sapiens, UniProt O95238 1-335).
T9 sequence: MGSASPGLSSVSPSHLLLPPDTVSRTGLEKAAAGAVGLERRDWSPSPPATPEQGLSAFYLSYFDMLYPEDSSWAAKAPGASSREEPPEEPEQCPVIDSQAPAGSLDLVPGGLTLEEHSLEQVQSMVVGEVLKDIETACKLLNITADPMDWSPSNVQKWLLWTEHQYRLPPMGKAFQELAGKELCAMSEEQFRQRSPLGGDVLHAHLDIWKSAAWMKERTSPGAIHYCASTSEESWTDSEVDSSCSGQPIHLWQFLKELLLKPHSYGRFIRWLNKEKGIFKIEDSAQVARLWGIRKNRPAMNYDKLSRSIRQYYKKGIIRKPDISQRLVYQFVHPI
The following applies: protein: recombinant; tags: N-terminal GST; dsDNA, one strand shown. A digest of the protocol: as §1

Experiment [15] concerns the target T10, ETV7 (Homo sapiens, UniProt Q9Y603 1-341).
T10 sequence: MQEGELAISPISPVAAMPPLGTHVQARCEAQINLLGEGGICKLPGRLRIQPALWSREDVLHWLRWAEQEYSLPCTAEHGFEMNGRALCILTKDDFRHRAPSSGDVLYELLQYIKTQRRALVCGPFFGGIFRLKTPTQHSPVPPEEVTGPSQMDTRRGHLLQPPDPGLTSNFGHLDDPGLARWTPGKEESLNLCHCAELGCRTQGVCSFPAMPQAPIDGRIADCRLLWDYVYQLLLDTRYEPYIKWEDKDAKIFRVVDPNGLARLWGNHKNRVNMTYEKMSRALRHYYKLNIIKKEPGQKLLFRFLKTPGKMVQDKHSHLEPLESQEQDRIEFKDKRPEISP
Conditions: protein: recombinant; tags: N-terminal GST; dsDNA, one strand shown. Summed up: as §1

In experiment [16] the target is T11, ELF5 (Homo sapiens, UniProt Q9UKW6-2 1-255).
T11 sequence: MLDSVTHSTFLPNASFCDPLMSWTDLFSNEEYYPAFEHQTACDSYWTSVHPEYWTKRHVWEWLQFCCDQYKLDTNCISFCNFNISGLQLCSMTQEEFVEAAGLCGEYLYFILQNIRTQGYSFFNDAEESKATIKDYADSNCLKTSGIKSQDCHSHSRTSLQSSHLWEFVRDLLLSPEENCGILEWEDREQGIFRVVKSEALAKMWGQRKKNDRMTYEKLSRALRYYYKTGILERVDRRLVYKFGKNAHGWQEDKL
Conditions: protein: recombinant; tags: N-terminal GST; dsDNA, one strand shown. Summed up: as §1

Experiment [17] has as its target T12, ETV3 (Homo sapiens, UniProt P41162-2 1-143).
T12 sequence: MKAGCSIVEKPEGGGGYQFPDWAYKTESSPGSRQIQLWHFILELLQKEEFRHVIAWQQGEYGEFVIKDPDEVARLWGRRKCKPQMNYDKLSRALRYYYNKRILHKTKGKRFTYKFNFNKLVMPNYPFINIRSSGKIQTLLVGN
Conditions: protein: recombinant; tags: N-terminal GST; dsDNA, one strand shown. Summed up: as §1

In experiment [18] the target is ETV6 (Homo sapiens, UniProt P41212 1-452). The following applies: protein: recombinant; tags: N-terminal GST; dsDNA, one strand shown. A digest of the protocol: as §1
Sequence of ETV6 (P41212 whole entry): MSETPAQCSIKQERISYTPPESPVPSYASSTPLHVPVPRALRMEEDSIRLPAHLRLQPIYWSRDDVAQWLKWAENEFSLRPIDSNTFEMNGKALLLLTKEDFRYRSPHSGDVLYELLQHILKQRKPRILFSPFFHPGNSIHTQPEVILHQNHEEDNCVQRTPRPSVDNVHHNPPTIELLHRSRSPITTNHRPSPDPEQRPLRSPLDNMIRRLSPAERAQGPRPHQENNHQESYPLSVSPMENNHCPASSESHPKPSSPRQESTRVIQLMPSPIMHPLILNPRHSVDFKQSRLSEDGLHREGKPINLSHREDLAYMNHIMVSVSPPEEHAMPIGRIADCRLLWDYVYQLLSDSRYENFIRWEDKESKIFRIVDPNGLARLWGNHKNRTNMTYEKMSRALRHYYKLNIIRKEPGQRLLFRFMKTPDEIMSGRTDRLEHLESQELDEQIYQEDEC

Sequence of ELF4 (Q99607 whole entry): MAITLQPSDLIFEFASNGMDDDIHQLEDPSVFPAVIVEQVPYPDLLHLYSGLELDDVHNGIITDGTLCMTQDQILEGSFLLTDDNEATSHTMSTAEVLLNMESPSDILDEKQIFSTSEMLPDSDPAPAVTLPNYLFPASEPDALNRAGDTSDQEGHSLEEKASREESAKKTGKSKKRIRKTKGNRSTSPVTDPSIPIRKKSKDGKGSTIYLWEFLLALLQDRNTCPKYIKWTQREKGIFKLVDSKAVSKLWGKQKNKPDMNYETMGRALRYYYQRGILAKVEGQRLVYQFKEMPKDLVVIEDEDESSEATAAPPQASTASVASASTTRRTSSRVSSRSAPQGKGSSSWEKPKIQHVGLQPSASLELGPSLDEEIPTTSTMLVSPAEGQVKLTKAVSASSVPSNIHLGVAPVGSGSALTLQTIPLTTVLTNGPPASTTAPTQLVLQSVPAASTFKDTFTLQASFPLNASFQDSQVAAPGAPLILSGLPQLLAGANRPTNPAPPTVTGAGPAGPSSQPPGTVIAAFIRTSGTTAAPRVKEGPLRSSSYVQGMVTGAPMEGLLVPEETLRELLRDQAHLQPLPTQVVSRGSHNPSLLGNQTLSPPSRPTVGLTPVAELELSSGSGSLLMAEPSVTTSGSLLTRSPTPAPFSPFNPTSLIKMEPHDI
Sequence of ETV5 (P41161 whole entry): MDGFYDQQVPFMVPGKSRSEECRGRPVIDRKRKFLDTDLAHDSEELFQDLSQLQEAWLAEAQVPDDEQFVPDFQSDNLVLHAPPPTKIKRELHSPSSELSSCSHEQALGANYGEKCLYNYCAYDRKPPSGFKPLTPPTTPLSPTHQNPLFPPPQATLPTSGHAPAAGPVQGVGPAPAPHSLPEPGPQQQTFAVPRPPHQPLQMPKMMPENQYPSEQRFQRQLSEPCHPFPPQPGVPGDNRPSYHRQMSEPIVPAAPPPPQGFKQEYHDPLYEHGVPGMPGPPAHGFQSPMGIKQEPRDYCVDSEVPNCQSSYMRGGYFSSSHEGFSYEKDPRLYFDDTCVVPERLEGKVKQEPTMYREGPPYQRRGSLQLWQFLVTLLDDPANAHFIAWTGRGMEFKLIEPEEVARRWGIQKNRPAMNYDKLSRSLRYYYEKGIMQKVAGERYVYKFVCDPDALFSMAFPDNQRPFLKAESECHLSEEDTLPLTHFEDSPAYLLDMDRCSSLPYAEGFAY
Sequence of ETV1 (P50549 whole entry): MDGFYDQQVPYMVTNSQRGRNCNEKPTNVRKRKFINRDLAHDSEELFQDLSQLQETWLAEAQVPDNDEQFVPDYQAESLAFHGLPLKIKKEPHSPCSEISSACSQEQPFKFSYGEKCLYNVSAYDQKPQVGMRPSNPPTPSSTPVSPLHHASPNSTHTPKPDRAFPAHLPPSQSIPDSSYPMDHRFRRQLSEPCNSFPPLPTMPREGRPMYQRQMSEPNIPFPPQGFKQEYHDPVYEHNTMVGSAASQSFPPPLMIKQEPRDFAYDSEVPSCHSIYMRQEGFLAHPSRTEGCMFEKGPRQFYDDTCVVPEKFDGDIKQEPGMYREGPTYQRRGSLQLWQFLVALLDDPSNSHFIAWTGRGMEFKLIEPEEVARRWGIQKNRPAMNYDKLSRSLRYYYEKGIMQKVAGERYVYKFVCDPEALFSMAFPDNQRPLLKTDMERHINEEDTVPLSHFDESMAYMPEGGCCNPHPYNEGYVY
Sequence of HSF1 (Q00613 whole entry): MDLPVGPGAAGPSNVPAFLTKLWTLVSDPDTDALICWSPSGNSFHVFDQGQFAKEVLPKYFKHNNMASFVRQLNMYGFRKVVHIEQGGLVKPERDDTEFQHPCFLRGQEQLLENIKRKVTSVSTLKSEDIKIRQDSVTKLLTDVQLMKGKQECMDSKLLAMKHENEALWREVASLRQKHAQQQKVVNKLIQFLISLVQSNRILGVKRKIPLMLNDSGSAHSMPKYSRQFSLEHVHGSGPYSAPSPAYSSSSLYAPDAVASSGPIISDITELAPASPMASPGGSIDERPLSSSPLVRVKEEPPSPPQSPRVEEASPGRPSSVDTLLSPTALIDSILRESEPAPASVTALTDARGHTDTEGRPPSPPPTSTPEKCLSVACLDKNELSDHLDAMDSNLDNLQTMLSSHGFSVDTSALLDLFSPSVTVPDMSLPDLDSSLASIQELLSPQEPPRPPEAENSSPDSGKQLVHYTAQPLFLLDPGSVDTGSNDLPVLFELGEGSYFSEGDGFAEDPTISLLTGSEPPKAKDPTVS
Sequence of CRX (O43186 whole entry): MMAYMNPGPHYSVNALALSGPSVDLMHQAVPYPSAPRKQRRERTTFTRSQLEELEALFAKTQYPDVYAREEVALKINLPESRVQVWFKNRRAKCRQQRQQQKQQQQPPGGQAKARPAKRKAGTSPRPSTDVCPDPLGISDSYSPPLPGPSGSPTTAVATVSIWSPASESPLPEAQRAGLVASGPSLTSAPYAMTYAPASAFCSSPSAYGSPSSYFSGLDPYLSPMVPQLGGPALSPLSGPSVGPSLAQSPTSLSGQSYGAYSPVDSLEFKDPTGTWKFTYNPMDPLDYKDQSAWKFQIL

TAACGC: the binding signal is 1.19 fold enrichment (6-mer frequency, TF over GST control) in experiment [1]; 1.22 fold enrichment (6-mer frequency, TF over GST control) in [2]; 1.28 fold enrichment (6-mer frequency, TF over GST control) in experiment [3]; 1.05 fold enrichment (6-mer frequency, TF over GST control) in experiment [4]; 1.15 fold enrichment (6-mer frequency, TF over GST control) in experiment [5]; 1.17 fold enrichment (6-mer frequency, TF over GST control) in experiment [6]. The binding signal in [7] was 1.13 fold enrichment (6-mer frequency, TF over GST control); in [8], 1.17 fold enrichment (6-mer frequency, TF over GST control); in experiment [9] it was 1.63 fold enrichment (6-mer frequency, TF over GST control); in [10], 1.12 fold enrichment (6-mer frequency, TF over GST control); in [11] it was 1.06 fold enrichment (6-mer frequency, TF over GST control); in experiment [12] it was 1.18 fold enrichment (6-mer frequency, TF over GST control). Moreover, the binding signal in [13] was 1.15 fold enrichment (6-mer frequency, TF over GST control); in experiment [14] it was 1.15 fold enrichment (6-mer frequency, TF over GST control); in experiment [15] it was 1.01 fold enrichment (6-mer frequency, TF over GST control); in [16], 1.13 fold enrichment (6-mer frequency, TF over GST control); in experiment [17] it was 1.2 fold enrichment (6-mer frequency, TF over GST control); in experiment [18], 1.17 fold enrichment (6-mer frequency, TF over GST control).
